Records with an inconclusive call do not appear. Unmarked numbers belong to inactive results. Active and inactive are the calls of the source. Calls follow the shape of the dose curve; as a rule, active = well fitted inhibition curve with a large enough effect; inconclusive = small, poorly fitted or top-dose-only effect; inactive = no such curve, though single readings can be large or run the other way.
Potency is read from the fitted curve at half-maximal effect.

A short description of the assay: BET inhibitor-based combinations targeting novel dependencies in MECOM-rearranged (r) AML: SET-2 cell line (AID 2202231). Also: nearly all actives have a fitted effect of over 35% in size. The conditions noted are these: SET-2 AML cells viability, CellTiter-Glo luminescence, 48 h; viability: active compounds read low, series mostly up to about 46 µM. The text has this: Ecotropic viral insertion site 1 (EVI1) is located on chromosome 3q26.2 as part of the MECOM (MDS and EVI1 complex) locus. Under normal hematopoiesis, EVI1 is a regulator of hematopoietic stem cell maintenance and self-renewal and EVI1 levels decrease as the cells differentiate. In approximately 5-10% of de novo acute myeloid leukemia (AML) EVI1 is aberrantly expressed, including Chromosomal inv(3)(q21;q26.2) or t(3;3)(q21;q26.2) alterations (MECOM-r) that account for about 50% of AML with EVI1 overexpression 31. AMLs with high levels of EVI1 have a poor prognosis and an overall survival time averaging between 10-14 months. EVI1 overexpression confers resistance in leukemia cells, highlighting the need to develop new targeted therapies for EVI1 overexpressing AMLs.
Here, we performed an unbiased chemical drug screening by evaluating the single agent activity of a collection of 2,480 oncology-focused, approved and investigational drugs (NCATS Mechanism Interrogation Plates, MIPE v5.0) against a panel of seven AML cell lines. These included four MECOM-r cell-lines (AML-191, AML-194, UCSD-AML1 and HNT-34) and three non-MECOM-r AMLs (MV4-11, OCI-AML3 and SET-2). Exploiting the mechanistic redundancy built in the library, we identified target-level sensitivities in MECOM-r AML cells and relative activity as compared to other AML subtypes.
A collection of 2480 mechanistically annotated dugs (MIPE v5.0) was used to screen four 3q26.2 rearranged AML cell lines and three non-3q26.2 rearranged AML cell lines. This library purposely exploits redundancy by including multiple inhibitors of key onco-targets, while simultaneously encompassing mechanistic diversity, targeting more than 800 distinct mechanisms of action. Briefly, cells were seeded in 5 uL of growth media using a Multidrop Combi dispenser into 1536 well white polystyrene tissue culture treated plates (Corning) at a density of 500cells/well. For each cell-line, for each of the 2480 drugs in MIPE v5.0 library, an 11-point dose curve was generated via a 1536 pin-tool. Plates were incubated for 48 hr at standard incubator conditions, covered by a stainless steel gasketed lid to prevent evaporation. Cell viability was determined by luminescence based, Cell Titer Glo assay (Promega). In detail, 3 uL of Cell Titer Glo were added to each well and plates were incubated at room temperature for 15 min with a stainless-steel lid in place. Luminescence readings were taken using a Viewlux (PerkinElmer) with a 2 s exposure time per plate. Compound dose-response curves were normalized to DMSO and empty well controls on each plate. Quantitative drug activity data from dose-response curves was determined utilizing area Under the Curve (AUC) and Z-transformed AUC (Z-AUC, a mean-centering transformation applied to each individual cell-line screened).
Regarding `C#Cc1cccc(Nc2ncnc3cc4c(cc23)OCCOCCOCCO4)c1`, the viability was 93.5%.
Take `COc1cc(Nc2ncc(F)c(Nc3ccc4c(n3)N(COP(=O)(O)O)C(=O)C(C)(C)O4)n2)cc(OC)c1OC`: the Potency is 13.2 µM (active).
Consider `CCCCNc1ncc2c(-c3ccc(F)cc3)nn(CC3CCC(N)CC3)c2n1` (stereo not given), for which the Potency is 14.4 µM (active).
On to `CN1C/C=C/CCOc2cccc(c2)-c2ccnc(n2)Nc2cccc(c2)C1`, for which the Potency was 0.118 µM (active).
In the case of `CC(C)n1c(=O)cc(N[C@@H](C)c2ccccc2)[nH]c1=O`, the viability was 110%.
The same measure, in the same setting: for `CC[C@H](CC[C@@H](C)[C@H]1CC[C@H]2[C@@H]3CC=C4C[C@@H](O)CC[C@]4(C)[C@H]3CC[C@]12C)C(C)C` the value was 104%.
Turning to `CN1CCCN(C(=O)c2cccc(-c3ccc(/C=C4/C(=O)Nc5ccc(Cl)cc54)o3)c2)CC1`, the Potency is 20.9 µM (active).
Same read-out and setting: the value for `CC1c2cccc(O)c2C(O)=C2C(=O)C3(O)C(O)=C(C(N)=O)C(=O)C(N(C)C)C3C(O)C21` (stereo not given) was 26.3 µM (active); that for `O=S(=O)(Nc1ccc(-c2cccnc2)c2cccnc12)c1cccc(C(F)(F)F)c1` was 10.5 µM (active).
For `CN(C)C(N)=NC(=N)N`, the viability is 120%.
`COC(=O)N[C@@H](C)CNc1nccc(-c2cn(C(C)C)nc2-c2cc(Cl)cc(NS(C)(=O)=O)c2F)n1`: the Potency was 2.63 µM (active).
As to `Cn1cc(-c2nc(N[C@@H]3CCCC[C@@H]3N)c(F)c3c2C(=O)NC3)cn1`, the viability is 112%.
As for `CCN1CCN(Cc2ccc(NC(=O)c3ccc(C)c(/C=C/c4cnc5[nH]ccc5c4OC)c3)cc2C(F)(F)F)CC1`, the Potency was 5.9 µM (active).
For the molecule Ac-PHSCN-NH2, the viability is 109%.
In the case of `CC(=O)O[C@H]1C(=O)[C@@]2(C)C([C@H](OC(=O)c3ccccc3)[C@]3(O)C[C@H](OC(=O)[C@H](O)[C@@H](NC(=O)c4ccccc4)c4ccccc4)C(C)=C1C3(C)C)[C@]1(OC(C)=O)CO[C@@H]1C[C@@H]2O` (stereo not given in full), the Potency was 0.148 µM (active).
Take `NC(=O)c1ccc2nc(-c3ccc(C4(N)CCC4)cc3)c(-c3ccccc3)n2n1`: the viability was 98.4%.
Regarding `COCc1c(-c2ccc(NC(=O)Nc3cc(C(F)(F)F)ccc3F)c(F)c2)c2c(N)ncnn2c1CN1CCOCC1`, the Potency is 6.61 µM (active).
As to `C=CC(=O)Nc1cc2c(Nc3ccc(F)c(Cl)c3)ncnc2cc1C#CC(C)(C)N1CCN(C)CC1`, the Potency is 5.9 µM (active).
On the same count and under the same terms, for `Cn1cc(C2=C(c3cn(C)c4cc([N+](=O)[O-])ccc34)C(=O)NC2=O)c2ccccc21` the value was 2.35 µM (active).
As for `COc1cc(Oc2ccnc3cc(OC)c(OC)cc23)ccc1NC(=O)NC(C)c1nccs1` (stereo not given), the Potency is 10.5 µM (active).
On the same count and under the same terms, for `Nc1nc(Nc2ccc3c(c2)CC[C@@H](N2CCCC2)CC3)nn1-c1cc2c(nn1)-c1ccccc1CCC2` the value was 23.5 µM (active).
In the case of `CC(=O)Nc1ccc(O)cc1`, the viability was 94.1%.
As for `CCCNC(=O)[C@H]1O[C@@H]1C(=O)N[C@H](C(=O)N1CCC[C@H]1C(=O)OC)C(C)CC` (stereo not given in full), the Potency is 26.3 µM (active).
On to `COc1cc(NS(C)(=O)=O)ccc1Nc1c2ccccc2nc2ccccc12`, for which the Potency was 2.09 µM (active).
Take `CO[C@H]1C[C@@H]2CC[C@@H](C)[C@@](O)(O2)C(=O)C(=O)N2CCCC[C@H]2C(=O)O[C@H]([C@H](C)C[C@@H]2CC[C@@H](OC(=O)C(C)(CO)CO)[C@H](OC)C2)CC(=O)[C@H](C)/C=C(\C)[C@@H](O)[C@@H](OC)C(=O)[C@H](C)C[C@H](C)/C=C/C=C/C=C/1C`: the Potency is 0.091 µM (active).
Consider `Cn1c(=O)c2c(ncn2CC2OCCO2)n(C)c1=O`, for which the viability was 103%.
`Cc1onc(-c2ccc(F)cc2)c1COc1ccc(C(=O)N2CCS(=O)(=O)CC2)cn1`: the viability was 112%.
Consider `CC1(C)S[C@H]2[C@H](NC(=O)[C@@H](N)c3ccc(O)cc3)C(=O)N2[C@H]1C(=O)O`, for which the viability was 99.7%.
With `CN1CCN(c2ccc(Nc3ncc4cc(C#N)c(=O)n(C5CCCC5)c4n3)cc2)CC1`, the Potency was 1.18 µM (active).
The same measure, in the same setting: for `Cc1nnc(C[C@@H]2C=C(c3ccc(Cl)cc3)c3ccccc3-n3c(C)nnc32)o1` the value was 0.662 µM (active).
With `Cc1ccc(C)c(OCCCC(C)(C)C(=O)O)c1`, the viability is 116%.
For `C[C@H]1[C@@H](OC(=O)CCC(=O)O)O[C@@H]2O[C@@]3(C)CC[C@@H]4[C@H](C)CC[C@@H]1[C@@]24OO3`, the Potency was 3.72 µM (active).
As for `CNC(=O)c1c(C)oc2cc(Oc3ncnc4cc(OC)c(OC)cc34)ccc12`, the viability is 116%.
For the molecule `NC(=O)C1=C(O)[C@@]2(O)C(=O)C3=C(O)c4c(O)cccc4C[C@H]3C[C@H]2CC1=O`, the Potency was 4.68 µM (active).
Turning to `CC(c1cc2ccccc2s1)N(O)C(N)=O` (stereo not given), the viability is 106%.
Regarding `COc1ccc(/C=C\c2cc(OC)c(OC)c(OC)c2)cc1O`, the Potency was 0.0148 µM (active).
On to `CN(Cc1cnc2nc(N)nc(N)c2n1)c1ccc(C(=O)N[C@@H](CCC(=O)O)C(=O)O)cc1`, for which the Potency is 0.0372 µM (active).
For `COc1ccc2nc(S(=O)Cc3ncc(C)c(OC)c3C)[nH]c2c1` (stereo not given), the viability was 95.9%.
Regarding `CC(C)NCCCn1c(Sc2cc(Cl)cc(Cl)c2)nc2c(N)ncnc21`, the viability is 98.3%.
As to `O=C(O)/C(S)=C/c1ccc(I)cc1`, the viability is 112%.

For the origin of these results see PubChem BioAssay (NCATS).
